According to PubChem BioAssay AID977621 (Broad Institute, 2014):
Among all 1,900 compounds or so, fewer than 10 were called active. Not shown: some 6% with an inconclusive outcome.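 The calls were made as follows: active = Wild-type ribosome reporter drop at least double the humanized mutant ribosome reporter drop, growth loss under a set limit; inconclusive = no clear call, values can overlap the other calls; inactive = the rest.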 Not all results are given here.

Test: wild-type E. coli growth inhibition versus H69 humanized strain – H69 mutant RFP, wild-type GFP, cherry-pick, dose response (AID 977621);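 also: wild-type GFP and H69 mutant RFP strains grown together 50/50 in each well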
Conditions: fluorescence, 24 h; series mostly up to 50 µM; activity change, negative = inhibition: at the top concentration

Activity change, negative = inhibition, inactive:
O=C(Nc1cccc(Cl)c1)N1C[C@@H]2[C@H](c3ccccc31)[C@H](CO)N2Cc1ccncc1 -11.3
CNC(=O)c1ccsc1NC(=O)c1ccc(S(=O)(=O)N2CCc3ccccc32)cc1 -12.4
Cc1ccccc1S(=O)(=O)NC(=O)C1(C)CCN1C(=O)C1(c2ccc(Cl)cc2)CC1 (configuration not stated) -27.3
CCc1c(N=O)c(-c2ccccc2)n(O)[n+]1[O-] -13.6
CCc1cc2cc(OC)ccc2nc1SCC(=O)Nc1cc(OC)c(OC)cc1C(=O)O -9.53
CC1CCCC(NC(=O)COC(=O)[C@@H]2CC(O)CN2S(=O)(=O)c2ccc3c(c2)OCCO3)C1C (some centres not stated) -14.8
Cn1cc(CCC(=O)NCc2ccc3c(c2)OCO3)c2ccccc21 -1.57
C[C@@H](Nc1nc(-c2ccccc2)nc2c1oc1ccccc12)C(=O)O 0.697
CC(=O)Nc1ccc(CNc2nc(NCCN(C)C)nc3cc(-c4ccccc4)sc23)cc1 -6.2
Fc1cccc(Cl)c1CSc1ccc(-c2ccco2)nn1 -7.72
Cc1ccc(C(=O)NCC(=O)OCC(=O)Nc2cccc(S(=O)(=O)N3CCCC3)c2)cc1C -11.8
Cc1cc(C)cc(NC(=O)c2cccc(NC(=O)C3C4CC5OC(=O)C3C5C4)c2)c1 (configuration not stated) -23.8
Cc1ccc(OCCCC(=O)NC(C)c2ccccc2)c(C)c1 (configuration not stated) 1.35
Cc1nn(C(C)(C)C)c(OC(=O)CC(C)C)c1S(=O)(=O)c1ccccc1 -8.86
O=C(NCCc1csc(-c2ccccc2)n1)c1ccccc1F -4.03
Cc1cccc(NC(=O)c2nc(S(=O)(=O)Cc3ccccc3)ncc2Cl)c1 1.78
Cc1ccc(-c2c[n+](CC(=O)Nc3ccccc3)c3n2CCC3)cc1 0.924
COc1ccc(C(C)=O)cc1COc1ccc(Cl)c(C)c1 -0.916
COc1cccc(S(=O)(=O)N2CCCCN3[C@H](C2)[C@H](c2ccc(C#CC(C)C)cc2)[C@@H]3CO)c1 -7.66
COc1ccc2c(c1)c1ncn(Cc3ccccn3)c(=O)c1n2C 7.92
O=C(Nc1nnc(Cc2ccc(Cl)cc2)s1)c1ccncc1 -2.34
Cc1ccc2c(N)c(C(=O)c3ccccc3)sc2n1 5.41
Cc1onc(-c2ccccc2Cl)c1C(=O)OCC(=O)c1ccccc1 -7.36
COc1ccc(CN(C)C[C@H]2Oc3ccc(NS(=O)(=O)c4ccc(Cl)cc4)cc3CC(=O)N([C@@H](C)CO)C[C@H]2C)cc1 -3.97
Cc1ccc(F)c(NC(=O)CCOc2ccccc2C)c1 -5.24
COc1ccccc1N1CCN(Cc2ccc(OC)c3ccccc23)CC1 -8.52
CC1CCCN(c2ccc(C(=O)NCCc3ccccc3)cn2)C1 (configuration not stated) -2.97
COc1ccc(C2=NN(C(=O)c3cccnc3)C(c3ccccc3)C2)cc1 (configuration not stated) -12.2
Cc1ncoc1C(=O)NCCC(c1ccccc1)c1ccccc1 -2.92
OCCN(Cc1ccccc1)Cc1ccc(Cl)cc1 -28.9
Cc1ccccc1-n1nnnc1SCCCC(=O)c1ccc(F)cc1 -3.23
CCN(CC)C(=O)c1sc2nc(-c3ccccc3)ccc2c1N -8.31
CCn1c(NC(=O)c2nn(C)cc2Br)nc2ccccc21 0.246
Cc1ccc(S(=O)(=O)N2CC(=O)Nc3ccccc32)cc1C -1.95
COC(=O)c1cc(C)sc1NC(=O)CC1Nc2ccccc2NC1=O (configuration not stated) -4.8
O=C(NCCc1ccccc1)c1cccc(NC(=O)c2ccccc2)c1 -14
C[C@@H]1CN([C@@H](C)CO)C(=O)c2cc(NS(=O)(=O)c3ccccc3)ccc2O[C@@H]1CN(C)Cc1ccc(C(=O)Nc2ccccc2N)cc1 -10.1
